Experimental data taken from PubChem BioAssay (NCI).
Where “and” joins values, the source holds several entries; their conditions need not be identical. Identical values can stand only once. About 83,000 compounds went through this panel and 20% of them were active in at least one assay; those are over-represented in the sample as a whole.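 Plates (96-well) were seeded with cells, treated with compound at one concentration, and incubated for 48 hours before percent growth was determined.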 A number with no mark means an inactive call. Calls of active or inactive are those of the source. How the source made its calls: active means growth percent below 10; inactive means the rest.

test system: HL-60(TB) leukemia; test: NCI-60 one-dose screen, 48 h (100 = growth as untreated, 0 = no growth, -100 = all killed); conditions: 10 µM unless noted

Row | Structure (SMILES) | growth
1 | N#CCCn1cnc2c(N)ncnc21 | 98.6%
2 | COc1cc(/C=C2/Oc3cc4occc4c(OC)c3C2=O)ccc1OCC(=O)Nc1ccncc1 | 106%
3 | C=C[C@]1(C)C=C2C(=O)[C@@]3(O)OC(=O)[C@@]4(CCCC(C)(C)[C@H]34)[C@@]2(O)CC1 | -25% (active)
4 | O=C(Oc1cccc(OC(=O)c2ccccc2)c1)c1ccccc1 | 73% and 114%
5 | O=C(OCC1CCCO1)c1ccc([N+](=O)[O-])cc1 (centres undefined) | 102%
6 | COc1ccc(/C=C\c2nc3ccccc3s2)cc1OP(=O)(O)O | -1.37% (active)
7 | COc1cccc(-c2nn(-c3ccccc3)cc2-c2ccnc(NCCCNC(=O)Nc3ccc(Cl)c(Cl)c3)c2)c1 | 16.8%
8 | CCN(CC)c1ccc2nc3ccc(=[N+](CC)CC)cc-3oc2c1 | -12.7% (active)
9 | Nc1c(S(=O)(=O)O)cc(Br)c2c1C(=O)c1ccccc1C2=O | 103% and 91%
10 | CCN(CC)c1ccc(\C=N/N=C(N)/C(N)=N\N=C/c2ccc(N(CC)CC)cc2)cc1 | 112%
11 | N#C/C(=C\c1ccc(-c2ccc(Br)cc2)o1)c1nc(-c2ccco2)cs1 | 89.3%
12 | COc1ccc(C2=NN(C(C)=O)C(c3cc(OC)c(OC)c(OC)c3)C2)cc1 (centres undefined) | 95.2%
13 | O=C(/C=C/c1ccco1)c1ccc(Nc2nc(Nc3ccc(F)cc3)nc(Nc3ccc(Cl)cc3)n2)cc1 | -93.7% (active)
14 | O=C1COCCN1c1ccc(Nc2nc(Cl)nc(OCc3cn(Cc4ccccc4)nn3)n2)cc1 | 40.3%
15 | Clc1cc(Cl)cc(-c2ccc(-c3ccc(/C=N/NC4=NCCN4)cc3)s2)c1 | 19.6%
16 | CC(=O)OC1C=CC(OC(C)=O)O1 (centres undefined) | 102%
17 | O=C1c2c(c3c4ccc(Br)cc4oc3c3[nH]c4ccccc4c23)C(=O)N1O | 25%
18 | COc1cc2nc(N3CCC[C@@H](NC4=CC(=O)c5ccccc5C4=O)C3)nc(N)c2cc1OC | -60.3% (active)
19 | COc1ccc([N+](=O)[O-])c(C(=O)O)c1 | 111%
20 | CCCCCCCCCCCCCCCCN(CC)CC | -61.2% (active)

Row | Structure (SMILES) | growth
21 | Cc1cccc2nnc(-c3ccccc3)n12 | 99%
22 | C=C1C(=O)O[C@H]2[C@H]1CC/C(COC(=O)CCSCCC(=O)OC/C1=C/CC[C@@]3(C)O[C@H]3[C@H]3OC(=O)C(=C)[C@@H]3CC1)=C\CC[C@@]1(C)O[C@@H]21 | -58.2% (active)
23 | O=C(c1cccc(C(=O)c2ccc3c4c(cccc24)C(=O)N(c2ccccc2)C3=O)c1)c1ccc2c3c(cccc13)C(=O)N(c1ccccc1)C2=O | 103%
24 | O=c1c2c(c3ccccc3n1-c1ccccc1)NC(=S)NC2c1ccccc1 (centres undefined) | 44.3%
25 | CC1(C)CC2(C)CC(=O)C1C(C(=O)O)C2C(=O)O (centres undefined) | 97.9%
26 | NC(=O)c1ccccc1NC(=O)c1ccccc1Cl | 64.4%
27 | O=C(CCl)Nc1ccccc1SCc1cc(Cl)cc2c1OCOC2 | 49.4%
28 | COc1ccc(S(=O)(=O)NCCNc2nccc(-c3c(-c4cccc(F)c4)nc4sccn34)n2)cc1 | 58.8%
29 | CCCCN(CCCC)CCCCCCCCCCO | 95.1%
30 | CC(=O)Oc1ccc(C(c2ccc(OC(C)=O)cc2)c2ccccn2)cc1 | 102%
31 | COc1ccc(/C=C(\C#N)c2ccccc2)cc1 | 95.8%
32 | COc1ccc2c(c1)sc1nc(-c3ccccc3)c(-c3ccc(O)c(OC)c3)n12 | 44.2%
33 | COc1ccc(-c2nc(/C=N/Nc3cc(C)nc4ccc(Cl)cc34)c(C)o2)cc1 | -41% (active)
34 | Oc1nc(NCCc2ccccc2)sc1/C=C1\C=Nc2ncccc21 | -6.57% (active) and 6.77% (active)
35 | O=S(=O)(Nc1ccccc1)C1CCCCC1 | 97.2% and 106%
36 | CCOC(=O)c1sc2ncc(-c3ccc(C)cc3)n2c1C | 75.4%
37 | COC(=O)[C@H]1CCCN1C(=O)C1CCCN1C(=O)[C@@H](Cc1ccccc1)NC(=S)Nc1cc(C(F)(F)F)cc(C(F)(F)F)c1 (some centres undefined) | 112% and 58.9%
38 | N/C(=N\C(N)=N\c1nc2ccccc2s1)c1cccc(Br)c1 | 95.4%
39 | COc1cc2c(c(OC)c1OC)-c1ccc(OC)c(=O)cc1[C@@H](NC(C)=O)CC2 | -36% (active) and -38.2% (active)
